Source: PubChem BioAssay (EPA / NIEHS)
Records with an inconclusive call do not appear. Calls of active or inactive are those of the source. Rule for the calls: active = hit-call score of the fitted dose curve at least 0.9, where 1 is the maximum; inconclusive = response in the unintended direction; inactive = score below 0.9.

Biological target: mouse Estrogen Receptor alpha (Era), Esr1 (gene 13982) (UniProt P19785)
Assay: NVS_NR_mERa: NovaScreen (NVS) Nuclear Receptor Binding Assay for mouse Estrogen Receptor alpha (Era) (AID 2283378);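 note: hit means loss of bound radioligand signal relative to DMSO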
Protocol: NVS_NR_mERa is a biochemical, single-readout assay that uses extracted gene-proteins in a cell-free assay. Measurements were taken 18 hours after chemical dosing in a 96-well plate.NVS_NR_mERa is one of one assay component(s) measured or calculated from the NVS_NR_mERa assay. It is designed to make measurements of radioligand binding, a form of binding reporter, as detected with scintillation counting signals by Filter-based radiodetection technology.Data from the assay component NVS_NR_mERa was analyzed into 1 assay endpoint. This assay endpoint, NVS_NR_mERa, was analyzed in the positive analysis fitting direction relative to DMSO as the negative control and baseline of activity. Using a type of binding reporter, loss-of-signal activity can be used to understand changes in the binding as they relate to the gene Esr1. Furthermore, this assay endpoint can be referred to as a primary readout, because the performed assay has only produced 1 assay endpoint. To generalize the intended target to other relatable targets, this assay endpoint is annotated to the nuclear receptor intended target family, where the subfamily is steroidal.
Binding assays used specific radioligands (tritiated, iodinated) with non-radioactive competitive displacement ligands in agonist or antagonist protocols (as indicated) and various reference compounds and inhibitors to titrate specific binding to receptors and transporters. Most enzyme assays (CYPs, kinases, phosphatases, proteases, HDACs) used recombinant protein and specific substrates (fluorescence mostly, some colorimetric and radioactive) and inhibitors, followed by a biochemical separation of substrate and product. All assays for the biochemical HTS were initially run in duplicate at a single concentration (10 uM for CYP450 assays and 25 uM for all others). […] Each assay was run with positive and negative controls, and concurrent controls on every plate. The follow-up (secondary) screen tested active chemical-pairs in concentration series, as well as a few additional assays not tested in the primary screen, some selected negative inactives, and several cases re-run in the concentration series for confirmatory purposes.

mouse Estrogen Receptor alpha (Era), Esr1 (gene 13982), sequence (P19785 whole entry, looked up): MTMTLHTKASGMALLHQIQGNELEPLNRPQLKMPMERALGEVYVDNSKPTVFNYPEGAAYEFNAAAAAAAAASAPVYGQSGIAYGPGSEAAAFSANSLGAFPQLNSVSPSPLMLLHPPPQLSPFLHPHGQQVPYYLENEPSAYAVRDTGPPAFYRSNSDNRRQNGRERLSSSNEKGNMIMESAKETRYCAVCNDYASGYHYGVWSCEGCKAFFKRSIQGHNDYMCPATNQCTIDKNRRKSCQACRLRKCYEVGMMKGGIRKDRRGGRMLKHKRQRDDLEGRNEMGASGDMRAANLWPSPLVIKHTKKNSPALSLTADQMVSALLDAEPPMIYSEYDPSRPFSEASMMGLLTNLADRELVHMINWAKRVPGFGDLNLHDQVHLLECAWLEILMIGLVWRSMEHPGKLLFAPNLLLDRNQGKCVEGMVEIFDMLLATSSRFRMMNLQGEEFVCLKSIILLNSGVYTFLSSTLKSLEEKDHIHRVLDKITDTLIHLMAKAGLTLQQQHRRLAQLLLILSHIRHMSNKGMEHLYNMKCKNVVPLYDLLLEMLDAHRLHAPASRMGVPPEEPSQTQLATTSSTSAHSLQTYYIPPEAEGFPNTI

Row | Compound | AC50 | outcome
1 | CCC(=O)Oc1ccc(/C(CC)=C(\CC)c2ccc(OC(=O)CC)cc2)cc1 | 0.0132 µM (active) | 
2 | O=C1CCCCCN1SSN1CCCCCC1=O |  | inactive
3 | [Cl][Bi]([Cl])([c]1ccccc1)([c]1ccccc1)[c]1ccccc1 |  | inactive
4 | CC(=O)[C@H]1[C@H](C#N)C[C@H]2[C@@H]3CC=C4C[C@@H](O)CC[C@]4(C)[C@H]3CC[C@@]21C | 4.26 µM (active) | 
5 | CCOC(=O)N1CCC(=C2c3ccc(Cl)cc3CCc3cccnc32)CC1 |  | inactive
6 | O=C(O)CCCC[C@@H]1SC[C@@H]2NC(=O)N[C@@H]21 |  | inactive
7 | O=C(O)c1ccccc1Nc1cccc(C(F)(F)F)c1 |  | inactive
8 | CC(C)(c1cc(Br)c(OCCO)c(Br)c1)c1cc(Br)c(OCCO)c(Br)c1 |  | inactive
9 | CCCCCCCC[N+](C)(CCCCCCCC)CCCCCCCC | 0.338 µM (active) | 
10 | CC(=O)OC(C)C |  | inactive
11 | CC(C)C1=CC2=CC[C@@H]3[C@](C)(CCC[C@@]3(C)C(=O)O)[C@H]2CC1 |  | inactive
12 | C=CC(C)(CCC=C(C)C)OC(=O)CC(C)C (centres undefined) |  | inactive
13 | CCC(Cc1ccccc1)(C(=O)c1ccc(N2CCOCC2)cc1)N(C)C (centres undefined) |  | inactive
14 | O=C(O)CCCCCCCCCC(=O)O |  | inactive
15 | COc1ccc(C(Cl)=C(c2ccc(OC)cc2)c2ccc(OC)cc2)cc1 | 4.88 µM (active) | 
16 | CCC(C)OC(=O)c1ccc(O)cc1 (centres undefined) | 4.99 µM (active) | 
17 | CC(C)(C)C(=O)CCc1ccc(Cl)cc1 |  | inactive

Row | Compound | AC50 | outcome
18 | O=C1Nc2ccccc2C1(c1ccc(O)cc1)c1ccc(O)cc1 | 6.61 µM (active) | 
19 | COc1ccc(-c2coc3cc(O)ccc3c2=O)cc1 | 0.143 µM (active) | 
20 | C#CC1(O)CC[C@H]2[C@@H]3CCC4=CCCC[C@@H]4[C@H]3CC[C@@]21C (some centres undefined) | 6.99 µM (active) | 
21 | Cc1cccc(N(C)C(=S)Oc2ccc3ccccc3c2)c1 |  | inactive
22 | CCCCC/C=C\C/C=C\CCCCCCCC(=O)OC |  | inactive
23 | S=C(NC1CCCCC1)NC1CCCCC1 |  | inactive
24 | CC(C)c1ccc2c(c1)CC[C@H]1[C@](C)(CN)CCC[C@]21C |  | inactive
25 | O=S1(=O)OC(c2ccc(O)cc2)(c2ccc(O)cc2)c2ccccc21 | 20.1 µM (active) | 
26 | CC/C=C\C/C=C\C/C=C\CCCCCCCC(=O)O |  | inactive
27 | O=CN1CCCCC1 |  | inactive
28 | CCCCCCCC/C=C\CCCCCCCC(=O)O | 35.8 µM (active) | 
29 | CN(C)c1ccc(N=Nc2ccccc2C(=O)O)cc1 |  | inactive
30 | O=C(c1ccc(O)cc1)c1ccc(O)cc1O | 1.29 µM (active) | 
31 | C=C[C@](C)(O)CC[C@@H]1[C@@]2(C)CCCC(C)(C)[C@@H]2CC[C@@]1(C)O |  | inactive
32 | NC(CO)(CO)CO |  | inactive
33 | CN(C)c1ccc(C(=N)c2ccc(N(C)C)cc2)cc1 |  | inactive
34 | CCCCCCCCCCCCCOP(=O)(O)O | 39.4 µM (active) | 
